# Among all 310,000 compounds or so, about 14,000 (4.5%) showed an effect of 50% or more. Effects have a minus sign here. This excerpt belongs to a sample that is enriched for strong results.
# Target: human ether-à-go-go-related gene (hERG) potassium channel (human, UniProt Q12809)
# Assay: primary screen, population patch clamp on CHO cells stably expressing hERG; higher = less effect of the substance
# 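Also: peak tail current of the secondary pulse compared with the same well before compound.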
# Chain of human ether-à-go-go-related gene (hERG) potassium channel (Q12809 whole entry, looked up): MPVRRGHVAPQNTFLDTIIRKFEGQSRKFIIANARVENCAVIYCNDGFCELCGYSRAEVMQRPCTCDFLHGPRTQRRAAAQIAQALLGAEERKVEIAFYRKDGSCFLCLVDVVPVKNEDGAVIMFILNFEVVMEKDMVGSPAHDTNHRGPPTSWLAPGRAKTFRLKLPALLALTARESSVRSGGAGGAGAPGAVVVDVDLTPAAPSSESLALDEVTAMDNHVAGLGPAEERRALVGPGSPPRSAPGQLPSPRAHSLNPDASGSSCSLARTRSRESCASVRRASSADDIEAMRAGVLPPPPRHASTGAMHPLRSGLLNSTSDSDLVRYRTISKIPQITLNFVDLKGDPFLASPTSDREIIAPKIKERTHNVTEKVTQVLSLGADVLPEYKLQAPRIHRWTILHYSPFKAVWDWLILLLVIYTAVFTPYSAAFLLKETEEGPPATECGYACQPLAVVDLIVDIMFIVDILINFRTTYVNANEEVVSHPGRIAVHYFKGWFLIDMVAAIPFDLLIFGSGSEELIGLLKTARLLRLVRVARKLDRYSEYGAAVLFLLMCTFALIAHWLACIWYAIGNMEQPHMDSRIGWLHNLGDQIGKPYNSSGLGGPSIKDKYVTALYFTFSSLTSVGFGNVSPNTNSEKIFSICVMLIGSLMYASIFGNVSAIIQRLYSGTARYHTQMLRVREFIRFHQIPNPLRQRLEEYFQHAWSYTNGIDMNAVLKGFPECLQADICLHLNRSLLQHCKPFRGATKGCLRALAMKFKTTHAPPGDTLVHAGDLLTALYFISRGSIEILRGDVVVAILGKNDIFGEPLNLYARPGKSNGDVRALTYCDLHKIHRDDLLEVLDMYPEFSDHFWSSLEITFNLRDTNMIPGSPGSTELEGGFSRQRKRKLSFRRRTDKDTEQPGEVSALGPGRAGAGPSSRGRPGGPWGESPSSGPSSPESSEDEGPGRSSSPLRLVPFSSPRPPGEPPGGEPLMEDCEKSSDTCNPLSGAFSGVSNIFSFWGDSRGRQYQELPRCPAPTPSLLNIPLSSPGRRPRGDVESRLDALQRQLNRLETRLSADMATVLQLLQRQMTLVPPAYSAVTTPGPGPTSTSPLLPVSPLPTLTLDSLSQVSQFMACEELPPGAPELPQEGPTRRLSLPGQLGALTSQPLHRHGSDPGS
row,Compound,"hERG current change (%, negative = inhibition) at 10uM"
1,CC1(C)CC(CC(=O)NC(=S)Nc2ccc([N+](=O)[O-])cc2)C(=O)O1 (stereo not drawn),-21.2%
2,Cc1onc(-c2ccccc2)c1-c1csc(N/N=C/c2ccccc2)n1,8.79%
3,CCOC(=O)C1CCCN(C2=NC(=O)/C(=C/c3ccc(OC)cc3)S2)C1 (stereo not drawn),-20.1%
4,COc1ccc(C(CNC(=O)CNC(=O)c2cccc(Cl)c2)N2CCCC2)cc1 (stereo not drawn),-33.8%
5,COc1ccccc1CN1CCCC(C(=O)c2ccccc2SC)C1 (stereo not drawn),-71.1%
6,CCN(CC(=O)NCc1cccs1)C(=O)c1cccc(S(=O)(=O)N2CCc3ccccc32)c1,-71.3%
7,Cc1ccc(S(=O)(=O)Nc2ccc(-c3nnc(SCC#N)n3C)cc2)cc1,-11.3%
8,O=C(CN1C(=O)COc2ccccc21)NCCN1CCC(Cc2ccccc2)CC1,-56.6%
9,Cc1cc(C(=O)NC2CC(C)(C)Cc3c2cnn3-c2cccc(F)c2)n(C)n1 (stereo not drawn),-32.6%
10,O=C(NCC1CCCO1)c1cccc(Oc2ccc([N+](=O)[O-])cc2Cl)c1 (stereo not drawn),-72.6%
11,CCOP(=O)(OCC)C(NC(=O)c1ccc(OC)c(OC)c1)c1ccccc1 (stereo not drawn),9.71%
12,Cc1nc2c3cc(F)ccc3n(Cc3ccccc3F)c2s1,-5.77%
13,COCCN(C(=O)CC1C(=O)NCCN1Cc1ccc(-c2ccccc2)cc1)C(C)C (stereo not drawn),1%
14,CN1CCSc2ccc(C(=O)NCc3cccc(F)c3)cc21,16.6%
15,COc1ccc(N(CC(=O)NC2CCCC2)S(=O)(=O)c2c(C)[nH]c(=O)[nH]c2=O)cc1,10.2%
16,COc1cccc(C(=O)C2CCCN(Cc3cnn(C(C)C)c3)C2)c1 (stereo not drawn),-43.6%
17,CC(C)CCN1CCN(Cc2cccn2-c2cccnc2)CC1CCO (stereo not drawn),-32.5%
18,O=C(Nc1cccc(Cl)c1)c1ccc(NCC2CCCO2)c([N+](=O)[O-])c1 (stereo not drawn),-2.53%
19,COc1ccc2c(c1)C(NS(=O)(=O)OCC(Cl)(Cl)Cl)CCC2 (stereo not drawn),-0.647%
20,Cc1cccc(CN2CCN(Cc3ccc(Cl)cc3)CC2)c1.O=C(O)C(=O)O,-40%
21,O=C(NCCNc1ccccc1[N+](=O)[O-])c1ccccc1F,4.11%
22,CC(Sc1nnc2ccccn12)C(=O)NCc1ccc2c(c1)OCO2 (stereo not drawn),4.95%
23,O=C(CCC1CCCC1)NCc1cccs1,13.9%
24,COc1ccccc1N1CCN(Cc2ccccc2Cl)CC1,-23.5%

row,Compound,"hERG current change (%, negative = inhibition) at 10uM"
1,CCN(CC)CCNC(=S)Nc1ccc2nc(N3CCOCC3)cc(C)c2c1,11.7%
2,CC1CCCCN1CCCNC(=O)C1CCN(c2nnc(-n3cccc3)s2)CC1 (stereo not drawn),-27.1%
3,CC[n+]1c(/C=C/N(C)c2ccccc2)sc2ccc(Cl)cc21.[O-][Cl+3]([O-])([O-])[O-],-62.6%
4,N#C/C(Cn1c[n+](NC(=O)Nc2ccccc2)cn1)=N/O.[Cl-],16.2%
5,O=C(CN1C(=O)/C(=C/c2cccc(Br)c2)SC1=S)NCCCN1CCOCC1,5.42%
6,CCOc1c(Cl)cc(CNC(C)(C)CC(C)(C)C)cc1OC.Cl,-13.2%
7,OCCC1CN(Cc2cccn2-c2ncccn2)CCN1CCc1ccccc1 (stereo not drawn),-68.2%
8,O=[N+]([O-])c1ccc(Cl)cc1CN1CCCCCC1,-3.36%
9,Cc1nc(N2CCC(C(N)=O)CC2)c2c(-c3cccs3)csc2n1,-0.812%
10,O=C(COC(=O)c1ccc(S(=O)(=O)N2CCOCC2)cc1)NC1CCCCCCC1,12.2%
11,Cl.O=C(Nc1cccc(Cl)c1)NC1CCN(C2CCCCC2)C1 (stereo not drawn),-56.6%
12,C=CCn1c(SCC(=O)N2CCN(C(=O)c3ccco3)CC2)nc2sc(CC)cc2c1=O,-76.3%
13,O=C(C1CCC1)N1CCN(c2ccc(Cl)cc2)CC1,-5.33%
14,Cc1ccc(OCC(O)CN2CCN(CC(O)COC(C)C)CC2)c(C(C)(C)C)c1 (stereo not drawn),-65.2%
15,NC(=O)c1cccnc1Nc1cccc(F)c1,-4.36%
16,Cc1ccc(Nc2ncc3c(n2)CC(C)(C)CC3=O)cc1,-10%
17,COc1cc(C2NC(=O)NC(C)=C2C(C)=O)cc(OC)c1OC (stereo not drawn),9.41%
18,O=C(NCc1ccc(Cl)cc1)C1CCN(S(=O)(=O)c2cc([N+](=O)[O-])ccc2Cl)CC1,-59%
19,CC(=O)Nc1cc(C(=O)N(C)Cc2ccco2)ccc1Sc1ccc(Cl)cc1,-66.7%
20,CCOC(=O)N1CCC(N2Cc3cccc(C(=O)O)c3C2=O)CC1,-23.6%
21,CC(=O)OC(C(=O)Nc1nccs1)c1ccccc1 (stereo not drawn),2.26%
22,O=C(NCCc1cn2ccccc2n1)c1cc(COc2ccc3ncccc3c2)on1,-65.7%
23,S=c1[nH]nc(COc2cccc(Cl)c2)n1Cc1ccccc1,34.4%
24,COc1ccc(NC(=O)CCCC2=NS(=O)(=O)c3ccccc3N2)cc1,17%

row,Compound,"hERG current change (%, negative = inhibition) at 10uM"
1,Cc1ccc(NC(=O)/C=C\C(=O)NCC(=O)O)cc1,0.434%
2,O=C(CCCCCN1C(=O)[C@@H]2Cc3ccccc3CN2C1=O)N[C@@H](Cc1ccc(O)cc1)C(=O)O,1.02%
3,O=C(c1cc2ccccc2o1)N1CCN=C1SCc1cccc(F)c1,-7.82%
4,O=C(Nc1ccc(Cl)cc1)C1CCCN1C(=O)NCc1ccccc1 (stereo not drawn),10.2%
5,COc1cccc(-c2cc(CC3(O)CCN(CCCc4ccccc4)CC3)on2)c1,-89.1%
6,O=C(CNC(=S)N(Cc1ccccc1Cl)C1CCCC1)NCCCN1CCOCC1,7.4%
7,COc1ccc2sc(N(CCCN(C)C)C(=O)c3ccc(S(=O)(=O)N(C)Cc4ccccc4)cc3)nc2c1.Cl,-16.4%
8,COc1cccc(CC2(CO)CCCN(Cc3ccc(C)s3)C2)c1 (stereo not drawn),-50.5%
9,Cc1ccc(NC(=O)/C(=C/c2cccc(Br)c2)NC(=O)c2ccco2)cc1,-28.1%
10,CCOC(=O)CCNC(=O)N1CCC(CCOc2ccccc2)(C(=O)OCC)CC1,-16.1%
11,O=C(NC(=O)c1csnn1)Nc1ccccc1Cl,9.03%
12,CCC1(CCCC(=O)c2ccc(F)cc2)C(=O)NC(=S)NC1=O,-3.66%
13,O=c1nc2ccccc2c2n1CC(CN1CCN(c3ccc(F)cc3)CC1)N2 (stereo not drawn),-68.6%
14,COc1ccc(NC(=O)CN2CCN(C3c4ccccc4-c4ccccc43)CC2)c(OC)c1,-10.5%
15,COc1ccc(Nc2ncnc3c2cnn3Cc2ccccc2)cc1,-18.1%
16,COc1ccc(CN(CC(=O)NCc2ccccc2)C(=O)c2csnn2)cc1,-26.6%
17,CCN(CC)CCCN(C(=O)c1ccccc1F)c1nc(-c2ccc(OC)cc2)cs1,-71.4%
18,Cl.Clc1ccc(OCc2nnc(SCCN3CCCCC3)n2Cc2ccco2)cc1,-75.9%
19,COC(=O)c1ccc(C[n+]2ccccc2)cc1.[Br-],17.3%
20,O=S(=O)(Cc1ccccc1)N1CCN(Cc2ccc(F)cc2Cl)CC1,4.56%
21,O=C(COc1ccc2ccccc2c1)N1CCN(C2CCN(Cc3ccccc3)CC2)CC1,-77.7%
22,CN1CCN(CC(=O)Nc2nc(-c3ccccc3)cs2)CC1,-40.4%
23,COc1cc(-c2cc(C(=O)Nc3nc4ccccc4s3)c3ccccc3n2)cc(OC)c1OC,35.9%
24,O=C(NCCc1ccccc1)C(=O)NCC(c1ccco1)N1CCOCC1 (stereo not drawn),23.8%

row,Compound,"hERG current change (%, negative = inhibition) at 10uM"
1,CC(=O)c1ccc(N2CCN(CC(=O)N(CC(C)C)c3c(N)n(CC(C)C)c(=O)[nH]c3=O)CC2)cc1,10.7%
2,CC(C)Cn1c(N)c(C(=O)COC(=O)CC23CC4CC(CC(C4)C2)C3)c(=O)n(C)c1=O,-16.2%
3,O=C(CN1CCN(Cc2ccccc2F)CC1)Nc1ccccc1Cl,-27.6%
4,COc1ccc(NC(C)=O)cc1NC(=O)CN1CCN(CC(=O)Nc2ccc(Cl)cc2)CC1,-69.8%
5,CCN(C(=O)COC(=O)c1cc(S(=O)(=O)Nc2c(C)n(C)n(-c3ccccc3)c2=O)ccc1Cl)C1CCCCC1,-49.9%
6,CCN1CCc2c(sc(NC(=O)Cc3ccccc3)c2C(N)=O)C1.Cl,-20.3%
7,O=C(/C(Cl)=C/Nc1ccc(Br)cn1)C(F)(F)F,12.7%
8,CC(=O)c1cccc(NC(=O)C(C)N2CCc3ccccc3C2)c1 (stereo not drawn),4.43%
9,Cn1c(Cn2c(=O)sc3ccccc32)nnc1SCC(=O)NCc1ccccc1,-0.25%
10,COc1ccccc1C(=O)NCC(c1ccco1)N1CCc2ccccc21 (stereo not drawn),-6.41%
11,CCOCCCn1c(=N)c(S(=O)(=O)c2ccc(C)cc2)cc2c(=O)n3cc(C)ccc3nc21,11.6%
12,Cc1cccc(-c2nnc(SCC(=O)Nc3nc4c(s3)CCCC4)n2C)c1,-37.3%
13,COc1ccc(CCNC(=O)CN2CCN(c3cccc(C(F)(F)F)c3)CC2)cc1,-46.3%
14,Cc1cc(C)c(OC2(c3ccccc3)OC(=O)c3ccccc32)c(C)c1 (stereo not drawn),-5.57%
15,CCOCCCNC(=S)N1C2CCC1CC(NC(=O)Nc1ccc(C(=O)OCC)cc1)C2 (stereo not drawn),13.7%
16,Cn1c(SCC(=O)N/N=C/c2ccc(O)c(O)c2)nc2ccccc21,4.68%
17,Cc1nc(-c2ccc(Cl)cc2)sc1C1(C)CC(c2ccc(C#N)cc2)=NO1 (stereo not drawn),-29.2%
18,Cn1c(=O)c2ncn(CC(=O)Nc3nc(-c4ccc(Cl)cc4)cs3)c2n(C)c1=O,12.1%
19,CCN1CCN(S(=O)(=O)c2ccc(C)c([N+](=O)[O-])c2)CC1,-0.352%
20,CCOC(=O)c1c(NC(=O)Cc2ccccc2)sc2c1CCN(C)C2.Cl,-53%
21,Cc1cccc(Nc2nc(N)nc(CN3CCN(C)CC3)n2)c1,-39.2%

# From publication PMC4336329 (PLoS ONE, 2015)
